# TGFb inhibitor: blocks TGF-b signaling | HepG2 CAGA-GFP TGF-b/SMAD3 reporter, GFP fluorescence, 18 h; TGF-beta stimulated, 500 pg/mL final | Potency, µM (highest dose often 46.1 µM), hits mostly inhibitors | 410,000 tested, 1.2% active; note: nearly all actives have a fitted effect of over 65% in size
#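 Using HEPG2 CAGA-GFP reporter cells at 1000 cells/well, we pinned test compounds, stimulated with recombinant TGF-beta (500 pg/mL final) and measured total well GFP after 18 h.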
# DT40 TDP1 no CPT: qHTS for Inhibitors of human tyrosyl-DNA phosphodiesterase 1 (TDP1): qHTS in cells in absence of CPT | DT40 Tdp1-/- hTDP1 cells, no CPT, ATP luminescence, 48 h | Potency, µM (titrated, usually from 46.2 µM), actives largely listed as inhibitors | 420,000 tested, 15% active | AID 686978, 2013; note: nearly all actives have a fitted effect of over 55% in size
#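 Luminescent ATP content (CellTiter-Glo) served as the growth readout. Knockout chicken DT40 cells expressing human TDP1 were exposed to compounds without camptothecin for a minimum 48 hr at 37 °C.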
# HepG2 viability: kills HepG2 cells in TGF-b inhibitor counter-screen; Potency, µM (titrated, usually from 46.1 µM), most hits filed as cytotoxic; 410,000 tested, 0.76% active; HepG2 CAGA-GFP viability, ATP luminescence, 18 h; AID 588856
#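 CellTiter-Glo luminescence gave cytotoxicity after 18 hours at 37 degrees C. The cells were HepG2 CAGA-GFP in 1% FBS DMEM, stimulated with 500 pg/mL TGF-beta after compound addition. %Activity was normalised to no-cell wells (complete cell-killing) and DMSO (no toxicity), and curves were fitted and classified.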
# IL-1B inflam inh: blocks inflammasome-driven IL-1 beta release; THP-1 LPS/ATP IL-1B secretion, AlphaLISA, 16 h; active compounds read low; activity change, % at 57.5 µM; 360,000 tested, 4.7% active; in the data active = activity change below about -50%; inconclusive = mostly about -30% to -49%
#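 Secreted IL-1B measured by AlphaLISA bead assay after 16 h compound exposure of THP-1 cells; compounds (final up to 57.5 uM) added 1 h before LPS (250 ng/mL) and ATP (1.25 mM) stimulation; lower signal means less secretion.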
# S-ASM inh: inhibitors of human secretory acid sphingomyelinase; placental ASM, HMU-PC fluorogenic substrate, 60 min; Potency, µM (top dose mostly 57.5 µM), most hits filed as inhibitors; 340,000 tested, 0.006% active
# Target sequence (P17405 47-631 limits assumed): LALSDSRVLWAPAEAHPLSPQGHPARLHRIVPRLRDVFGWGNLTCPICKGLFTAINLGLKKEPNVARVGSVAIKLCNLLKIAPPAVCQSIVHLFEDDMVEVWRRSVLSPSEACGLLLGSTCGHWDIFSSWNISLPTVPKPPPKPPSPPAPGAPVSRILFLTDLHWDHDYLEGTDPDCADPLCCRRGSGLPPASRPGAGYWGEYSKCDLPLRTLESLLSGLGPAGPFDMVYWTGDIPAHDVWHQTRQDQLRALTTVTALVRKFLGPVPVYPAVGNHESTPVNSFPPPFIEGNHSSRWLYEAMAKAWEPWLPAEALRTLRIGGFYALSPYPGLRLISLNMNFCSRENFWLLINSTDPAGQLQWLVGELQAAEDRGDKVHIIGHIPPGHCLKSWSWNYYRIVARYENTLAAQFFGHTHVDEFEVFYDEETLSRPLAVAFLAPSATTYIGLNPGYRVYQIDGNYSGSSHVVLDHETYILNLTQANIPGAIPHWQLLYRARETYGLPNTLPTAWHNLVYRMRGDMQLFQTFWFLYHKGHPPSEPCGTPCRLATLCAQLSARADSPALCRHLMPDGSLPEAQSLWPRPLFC
#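 Human placenta-derived ASM preincubated with compound 10 min at room temperature, then reacted with 9 uM (final) fluorogenic HMU-PC substrate for 60 min at 37 C. Stop solution raises pH to 10; fluorescence read at Ex 386/Em 447 nm.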
# DT40 TDP1 CPT: growth inhibition of DT40 Tdp1-/-;hTDP1 cells with camptothecin (screen for TDP1 inhibitors); chicken DT40 Tdp1-/-;hTDP1 cells + 20 nM CPT, ATP luminescence, 48 h; Potency, µM (doses to about 46.2 µM), hits mostly inhibitors; 420,000 tested, 12% active; note: nearly all actives have a fitted effect of over 55% in size
#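 Chicken DT40 Tdp1-/- cells stably complemented with human TDP1 were seeded at 400 cells/well in medium containing 20 nM camptothecin, exposed to pin-transferred compounds, and grown at 37 °C for at least 48 hr. Viability was read as ATP luminescence.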
# Hits are given with their value; . = inactive; ? = inconclusive; / = no result shown; [ ] = another dose, or the depositor's remark. A selection: hits, their analogues and other compounds. The true share with any hit is near 19%. Unless noted, calls come from the whole dose curve; as a rule, active = well fitted curve in the direction sought with a large enough effect; inconclusive = small, poorly fitted or top-dose-only effect, or another doubt; inactive = no such curve, though single readings can be large; an effect the other way counts as inactive or inconclusive.
SMILES,TGFb inhibitor,DT40 TDP1 no CPT,HepG2 viability,IL-1B inflam inh,S-ASM inh,DT40 TDP1 CPT
Cc1ccc(O)c(NC(=O)c2ccc(Br)c(S(=O)(=O)N3CCCCC3)c2)c1,?,5.17µM,14.1µM,/,/,9.2µM
CCC(C)c1ccccc1NC(=O)CN(CC)CC(=O)Nc1ccc2c(c1)OCCO2 (centres undefined),.,.,.,.,.,.
CC(=O)Nc1cccc(-c2ccnc3c2CC(C(=O)Nc2cccc(NS(C)(=O)=O)c2)O3)c1 (centres undefined),.,.,.,.,/,.
Cc1nc2cccc(C(=O)Oc3ccc([N+](=O)[O-])cc3)c2o1,.,.,.,.,.,.
CC(C)CCn1c(N)c(S(=O)(=O)c2cccs2)c2nc3ccccc3nc21,15.8µM,?,.,-87.6,.,?
CC1(C)Cc2c(cnn2-c2ccccc2)C(NC(=O)CCN2CCCCO2)C1 (centres undefined),.,.,.,.,.,.
CN(C1CCCCC1)S(=O)(=O)c1ccc2[nH]c(=O)oc2c1,.,.,.,.,.,.
COC(=O)c1cccc(C23CC4(C2)[C@H](CN(C)[C@@H]4c2ccccc2)C3c2ccccc2)c1 (some centres undefined),.,23µM,.,.,.,21µM
CC(=O)NCCNC(=O)C1Cc2c(-c3cccc(NC(C)=O)c3)ccnc2O1 (centres undefined),.,.,.,.,/,.
O=C(Nc1ccc2[nH]c(=O)[nH]c2c1)c1cccc([N+](=O)[O-])c1,.,.,.,.,.,.
COC(=O)c1ccc(C2Nc3c(C)cc(C)cc3C3C=CCC32)cc1 (centres undefined),.,?,.,/,/,?
Cc1ccc(C)c(NC(=O)c2cc(S(=O)(=O)N3CCc4ccccc4C3)ccc2F)c1,.,.,.,/,/,.
COc1ccc(CCNC(=O)CCn2c(=O)c3cccn3c3cccnc32)cc1OC,.,?,.,.,.,.
COc1cccc(CNC(=O)CSc2c3c(nc4ccc(Cl)cc24)CCCC3)c1OC,?,9.2µM,.,/,/,7.31µM
COc1ccc(Cn2c(=S)[nH]c3cc(C(=O)N4CCN(c5ccccc5)CC4)ccc3c2=O)cc1,.,?,.,.,.,?
O=C1OC(c2ccccc2)=N/C1=C/c1cccc(OC(=O)c2cccs2)c1,.,.,.,-52,.,.
CC(C)(C)C(=O)Cn1ncc(Cl)c(Cl)c1=O,.,10.3µM,.,-100.5,.,16.4µM
CCc1ccc(C(=O)c2cn(CC(=O)Nc3ccc(OC)c(Cl)c3)c3nc(C)ccc3c2=O)cc1,.,?,.,/,/,.
C=C1NN(CC#N)C(=O)N1c1ccc(OCc2ccccc2)cc1,.,?,.,/,/,.
O=C(NC1CCCCC1)C(C1CC1)n1c(=O)c(-c2ccccc2)nc2ccccc21 (centres undefined),/,16.4µM,/,.,/,?
O=C(Nc1cccc(F)c1)N1CCC2(CC1)CCN(C(=O)c1cccc(F)c1)CC2,/,21µM,/,/,/,.
NC(=O)c1cc2ccccc2o/c1=N\NC(=O)c1ccc(F)cc1,.,8.2µM,.,.,.,21µM
O=C1OCCC1Sc1nnc(-c2ccccc2Br)n1Cc1ccccc1 (centres undefined),.,.,.,-54,.,.
CCOC(=O)c1cc(C)n(CC2CCC(C(=O)Nc3ccc(C)c(F)c3)CC2)c1C (centres undefined),?,.,.,/,/,?
Cc1ccc(CN2C(=O)C[C@@H](NC(=O)OCC3c4ccccc4-c4ccccc43)C/C=C\C2c2ccc(C)cc2)cc1 (some centres undefined),?,?,.,-65,.,?
SMILES,TGFb inhibitor,DT40 TDP1 no CPT,HepG2 viability,IL-1B inflam inh,S-ASM inh,DT40 TDP1 CPT
Cc1c(CCOC(=O)c2cc([N+](=O)[O-])cc([N+](=O)[O-])c2)sc[n+]1CC(=O)c1ccccc1,.,.,.,.,.,.
CCOCCCNC(=O)C(c1ccc(Cl)cc1)N(Cc1ccc2c(c1)OCO2)C(=O)c1ccc(NC(C)=O)cc1 (centres undefined),.,?,.,/,/,?
O=C(c1ccco1)N1CCN(C2CC(=O)N(c3ccc(C(F)(F)F)cc3)C2=O)CC1 (centres undefined),.,.,.,.,.,.
COc1cc2ccccc2cc1C(=O)NC(=S)Nc1cccc(C(=O)O)c1C,.,.,.,.,.,.
CCc1ccccc1NC(=O)CN(c1ccccc1OC)S(=O)(=O)c1ccc(C)cc1,.,18µM,.,/,/,?
Cc1cccc(C2=Nc3ccccc3N=C(c3cc(Cl)ccc3O)C2)c1,.,?,.,/,/,?
CCCCCCCCNC(=O)/C(C#N)=C/c1ccccc1[N+](=O)[O-],?,?,.,?,.,?
CCc1nnc(N2C(=O)c3ccccc3C2(O)c2ccccc2)s1 (centres undefined),.,?,.,.,.,.
Cc1ccc2nc3c(cc(C(=O)NCc4ccccc4)c(=N)n3CCCn3ccnc3)c(=O)n2c1,.,?,.,?,.,?
CCCCOc1ccc(C2=NC(c3ccncc3)=Nc3ccc(OCC)cc3N2)cc1,.,?,.,/,/,16µM
CCN(CC)S(=O)(=O)c1ccc2oc(Nc3ccc(OC)cc3OC)nc2c1,.,18.4µM,.,.,.,?
CCOCCCNC(=O)C(c1ccc(C)cc1)N(Cc1cccs1)C(=O)c1ccc(NC(C)=O)cc1 (centres undefined),.,18µM,.,/,/,21µM
COc1cccc(NS(=O)(=O)c2ccc3c(c2)CCCN3C(C)=O)c1,.,?,.,.,.,?
Cc1cc(NC(=O)Cc2ccccc2C)no1,.,.,.,.,.,23µM
N#C/C(=C\C=C\c1ccccc1[N+](=O)[O-])C(=O)NCc1ccccc1,13µM,6.5µM,.,-102,.,4.6µM
CCn1cc(C(=O)O)c(=O)c2cc(F)c(N3CCN(C(=S)NC(=O)c4ccccc4F)CC3)cc21,.,14.6µM,.,.,.,.
CNc1ncnc(NC)c1[N+](=O)[O-],.,.,.,.,.,.
C=C(C)C(=O)NNc1ccccc1,.,7.31µM,.,.,.,5.17µM
COc1ccc(N2CCN(C(=O)C3CCN(S(=O)(=O)c4cccc5nonc45)CC3)CC2)cc1,.,16µM,.,/,/,?
Cc1cc(Cl)ccc1OCC(=O)N(Cc1ccco1)Cc1ccco1,.,23µM,.,/,/,?
Clc1cccc(OCCN2CCN(CCOc3cccc(Cl)c3)CC2)c1,?,2.3µM,.,-85,.,2.9µM
Cc1cc2nc(-c3ccc(C#N)cc3)c(Cc3ccsc3)n2c(C)c1Br,/,16µM,/,.,/,16µM
COc1cc(OC)cc(C(=O)Nc2ccc(S(=O)(=O)N3CCCCC3c3cccnc3)cc2)c1 (centres undefined),.,26µM,.,/,/,?
